HSF-1 act – increases HSF-1 driven luciferase reporter signal; NIH3T3-HGL HSF-1 luciferase reporter, MG132, 8 h; 100% = twice DMSO control signal; activation, % at 9 µM; 300,000 compounds, 1.7% hits; AID 504408;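 active = mean replicate activation of at least 50% with a set share of replicates each reaching 50%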
HSP90 inh – HSP90 refolding inhibition in rabbit reticulocyte lysate; 290,000 compounds, 0.91% hits; inhibition, % at 5.6 µM; luciferase refolding luminescence, 3 h;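 active = inhibition above the screen-wide mean plus 3 SD, computed separately per campaign, cut at about 16% in these data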;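 also: inhibitors lower the luminescence because luciferase stays unfolded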
HSF1 inh – HSF1 inhibition; NIH3T3-HGL HSE-luciferase, MG132-induced, luminescence 8 h; stronger effect = lower value; activity change, negative = inhibition, % at 7.5 µM (by protocol); 300,000 compounds, 0.77% hits; AID 2098;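 active = more than half of replicate wells show activity change below -50%, luminescence cut by over half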;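 also: luciferase reports HSF-1 transcriptional activity via heat shock element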
HIF act – HIF pathway transcriptional activation; U2OS HRE-luciferase reporter, luminescence; normalized: DMSO 0%, desferrioxamine 100%; activation, % at 7.5 µM (by protocol); AID 1910; 300,000 compounds, 0.32% hits;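 active = mean activation of at least 10% of the iron chelator positive control signal, with at least half of replicates also reaching 10%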
ARNT-TACC3 inh – disruptors of human ARNT/TACC3 interaction; AID 623870; 390,000 compounds, 0.66% hits; inhibition, % at 9.99 µM; AlphaScreen His-ARNT PAS-B/GST-TACC3 binding, luminescence; TACC3 fragment carries E629A point mutation;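 active = mean inhibition of replicates at least 50% and at least half of replicates each reaching 50%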
ARNT Alpha ctr – AlphaScreen artifact in ARNT/TACC3 counter-screen; shares compounds with ARNT-TACC3 inh; His-ARNT PASB-GST AlphaScreen artifact counter-screen, luminescence; AC50, µM (doses to about 68 µM); 1,200 compounds, 50% hits;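 active = every separate test run was called active for a drop in luminescence, with AC50 within twice the top valid dose, actives reach about 71 µM in these data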
Hits are given with their value; n = inactive; x = no result given. This is a sample that favours compounds with a hit; in the whole collection about 3.1% have one here.

SMILES	HSF-1 act	HSP90 inh	HSF1 inh	HIF act	ARNT-TACC3 inh	ARNT Alpha ctr
FC(F)(F)c1cnc(C(c2ccccn2)c2ncn[nH]2)c(Cl)c1 (stereo not drawn)	n	n	n	n	62	58µM
O=C(N=C1c2ccccc2CN1c1ccccc1)c1cccc([N+](=O)[O-])c1	n	n	n	n	n	x
CCOc1ccc(N(CC(=O)Nc2ccc(OC)cc2OC)S(=O)(=O)c2c(C)[nH]c(=O)[nH]c2=O)cc1	n	n	n	n	57.7	10.4µM
Cc1ccc(Sc2cnn(-c3ccccc3)c(=O)c2Cl)cc1	n	n	n	n	n	x
O=C(N/N=C/c1sc2ccccc2c1O)c1cccc2ccccc12	n	n	n	12	55	69µM
Cc1ccc(C(=O)Nc2nc(-c3ccccn3)cs2)s1	x	x	x	x	54	38µM
Cc1ccc(S(=O)(=O)N(C)C[C@@H]2OCCCC[C@@H](C)Oc3ccc(NS(C)(=O)=O)cc3C(=O)N([C@@H](C)CO)C[C@H]2C)cc1	x	x	x	x	n	x
COc1ccccc1/C=C1\SC(=S)N(CCC(=O)Nc2cc(C)on2)C1=O	n	n	n	n	n	x
Nc1nc(-c2ccccn2)nc(N)c1Cc1ccccc1F	n	n	n	n	67	22µM
Cc1cccc(OCc2nc(-c3ccccn3)n[nH]2)c1	n	n	n	n	67	35µM
COc1ccc(C(C#N)N2N=C(C)CC2c2ccccc2)cc1 (stereo not drawn)	n	n	n	n	n	x
S=c1[nH]nc(-c2cc3c(s2)-c2ccccc2CC3)o1	n	n	n	n	70	n
CC(=O)N1[C@@H]2Cn3c(ccc(-c4ccc(F)cc4)c3=O)[C@H]1[C@@H](C(=O)N(C)C)[C@@H]2CO	x	x	x	x	n	x
Cc1ccc(S(=O)(=O)N[C@@H]2C=C[C@@H](CC(=O)NCCN3CCCCC3)O[C@@H]2CO)cc1	x	x	x	x	n	x
COc1ccc(NC(=O)N(C)C[C@H]2Oc3c(NC(=O)c4ccc(-c5nccs5)cc4)cccc3C(=O)N([C@@H](C)CO)C[C@H]2C)cc1	x	x	x	x	n	x
CO[C@@H]1CN(C)C(=O)c2cc(NS(C)(=O)=O)ccc2OC[C@H](C)N(CCC(F)(F)F)C[C@@H]1C	x	x	x	x	n	x
O=C(COC(=O)c1ccc([N+](=O)[O-])o1)NCc1ccccc1	x	x	x	x	20	n
COc1ccc(NC(=O)N[C@@H]2CC[C@H](CCn3cc(-c4ccccn4)nn3)O[C@@H]2CO)cc1	x	x	x	x	63	51µM
O=C(NCCOc1ccccc1)c1cncc(Br)c1	n	n	n	n	n	x
O=S(=O)(N[C@H]1CC[C@@H](CCn2cc(-c3ccccn3)nn2)O[C@H]1CO)c1cccc(Cl)c1	x	x	x	x	70	32µM
Cc1cccnc1NC(=O)c1ccco1	x	x	x	x	n	x
CC(=O)NC(c1ccc2ccccc2c1)c1ccc2cccnc2c1O (stereo not drawn)	n	n	n	90	62	15µM
COc1ccc(S(=O)(=O)N[C@H]2CC[C@@H](CC(=O)N3CCN(c4ccccc4)CC3)O[C@H]2CO)cc1	x	x	x	x	n	x
O/N=C/c1cc(Br)cc(Br)c1OCc1ccccc1	n	n	n	n	n	x
O=C(Nc1cn2ccccc2n1)c1cc(-c2ccccc2)on1	x	x	x	x	x	n
SMILES	HSF-1 act	HSP90 inh	HSF1 inh	HIF act	ARNT-TACC3 inh	ARNT Alpha ctr
COc1ccc(S(=O)(=O)Nc2cccc3c2O[C@@H](CN(C)C(=O)NC2CCCCC2)[C@@H](C)CN([C@@H](C)CO)C3=O)cc1	x	x	x	x	n	x
COC(=O)c1[nH]c2cc(OC)c(OC)cc2c1NC(=O)Oc1ccccc1	n	n	n	n	35	n
C#CCOCCOCCOCCNc1nc(N2CCN(C(=O)Cn3cc(CCCCN)nn3)CC2)nc(N2CCN(C(=O)[C@H](CCCCN)n3cc(CCCC)nn3)CC2)n1	x	x	x	x	32	n
CCn1nc(NS(=O)(=O)c2ccccc2)c2cc3cccc(C)c3nc21	n	n	n	n	n	x
CO[C@@H]1CN(C)C(=O)c2ccc(NC(=O)c3ccccn3)cc2OC[C@@H](C)N(Cc2ccccn2)C[C@H]1C	x	x	x	x	95	20µM
Cc1ccc(N(C)S(=O)(=O)c2cccc(C(=O)Oc3ccc4c(C)cc(=O)oc4c3)c2)cc1	n	n	n	n	53	n
O=C(Nc1cccc(Cl)c1)c1ccc(=O)[nH]n1	n	n	n	n	n	x
CC(C)(C)OC(=O)N1CCN(Cc2ccc(O)c3ncccc23)CC1	x	x	x	x	x	1.1µM
CCCCCc1cc(=O)oc2c(C(CCN(CC)CC)c3ccc(N(C)C)cc3)c(OC)cc(OC)c12 (stereo not drawn)	n	x	n	n	50	12µM
C[C@@H]1CN([C@@H](C)CO)C(=O)Cc2cc(NC(=O)CCCCCC(=O)Nc3ccccc3N)ccc2O[C@H]1CN(C)C	x	x	x	x	n	x
Oc1ccc(C2=Nn3c(nnc3-c3ccco3)SC2)cc1O	n	n	n	n	70	n
CS(=O)(=O)c1cccc(-c2nnc(NC(=O)c3ccc4ncsc4c3)o2)c1	n	x	n	n	n	x
COc1ccc(CN(C)C[C@H]2Oc3ccc(NC(=O)Cc4ccccc4)cc3CC(=O)N([C@H](C)CO)C[C@H]2C)cc1	x	x	x	x	n	x
Cc1nc2ccccc2n1CC(=O)c1ccc(O)c(O)c1	x	x	x	x	57	n
Cc1ccc(Cn2cccc(NS(C)(=O)=O)c2=O)cc1	n	n	n	n	64	n
CN(C)S(=O)(=O)c1cccc(NC(=O)CSc2cccc3cccnc23)c1	n	n	n	n	64.5	11.8µM
O=C(N[C@H]1CC[C@@H](CCn2cc(-c3ccccn3)nn2)O[C@@H]1CO)c1ccc(F)cc1	x	x	x	x	112.0	44.9µM
COC(=O)c1c(N)n(-c2ccc(NC(C)=O)cc2)c2nc3ccccc3nc12	n	n	n	n	14	n
Cc1ccc(Nc2c(-c3ccc(C)o3)nc3ncccn23)cc1	n	n	n	n	n	x
O=C(NCCCCO)c1cc(-c2ccccc2)on1	x	x	x	x	x	n
CCCn1cc(S(=O)(=O)c2ccccc2)c(=O)c2cc(OCC)ccc21	n	n	n	n	n	x
O=C(NCc1ccccn1)c1cc(-c2ccccc2)nc2ccccc12	n	n	n	n	n	x
C[C@@H]1CN([C@@H](C)CO)C(=O)Cc2cc(NC(=O)Cc3cn(C)c4ccccc34)ccc2O[C@@H]1CN(C)C(=O)Nc1ccc2c(c1)OCO2	x	x	x	x	n	x
Cc1nn(CC(=O)O)c(=O)c2ccccc12	n	n	n	n	n	x
O=C(N[C@@H]1CC[C@@H](CCn2cc(-c3ccccn3)nn2)O[C@H]1CO)c1ccc(F)cc1	x	x	x	x	74.6	46.9µM
CC(=O)N(C)C[C@@H]1Oc2ncc(C#Cc3ccc(F)cc3)cc2C(=O)N([C@@H](C)CO)C[C@@H]1C	x	x	x	x	n	x

Source: PubChem
